Results published in PubChem BioAssay (Tox21).
Records with an inconclusive call do not appear. Where a call stands in place of a potency, no number is given. Calls of active or inactive are those of the source. Calls follow the shape of the full dose curve.

Test: p53 small molecule agonists, cell-based qHTS assay with rat liver microsomes: qHTS cell viability counter screen (AID 1963580); also: nearly all actives have a fitted effect of over 45% in size
Details: p53RE-bla HCT-116 + rat microsomes, ATP viability, 16 h; series mostly up to 66 µM
In short: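 Rat liver microsome (0.5 mg/mL final) and NADPH (0.5 mg/mL final) co-incubation with compounds for 16 h at 37 C on HCT-116 p53RE-bla cells; cytotoxicity taken from intracellular ATP luminescence.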
Potency is read from the fitted curve at half-maximal effect.

Structure (SMILES) | Potency
CCC(N)(CO)CO | inactive
CCCCOC(=O)CCS | inactive
CC(=O)S[C@H](C(=O)N[C@H]1Cc2ccccc2[C@H]2CCC[C@@H](C(=O)O)N2C1=O)C(C)C | inactive
CCCCCCCCCOS(=O)(=O)O | inactive
COC(=O)c1ccc([N+](=O)[O-])cc1 | inactive
COC(=O)Cc1cccc2ccccc12 | inactive
CCCCCCCCCCCC(=O)OC[C@@H](O)[C@H]1OC[C@H](OCCO)[C@H]1OCCO | inactive
CCCCCCCC(=O)OCCCCCC | inactive
CC(=O)NC(Cc1ccccc1)C(=O)O (centres undefined) | inactive
Cc1nc2ccccc2s1 | inactive
CCO[Si](C)(C)OCC | inactive
Cc1nc(-c2ccc3c(c2)CCN(CCC2CCC(NC(=O)/C=C/c4ccc(F)cc4)CC2)CC3)no1 (centres undefined) | inactive
O=C(O)CCS | inactive
CCN(CC#N)c1cccc(C)c1 | inactive
CC(C)(C)c1ccc(O)c(C(C)(C)C)c1 | 45.8 µM (active)
CC12CC3CC(C)(C1)CC(N)(C3)C2 | inactive
O=C(/N=N/C(=O)OCc1ccccc1)OCc1ccccc1 | inactive
CC(C)C(=O)O | inactive
c1ccc2cc3c4ccccc4c4ccccc4c3cc2c1 | inactive
CO[Si](CCCNCCC[Si](OC)(OC)OC)(OC)OC | inactive

Structure (SMILES) | Potency
CCCCCCCCS(=O)(=O)Cl | inactive
C=Cc1ccccn1 | inactive
Nc1ccc(S(=O)(=O)Nc2ccc(Cl)nn2)cc1 | inactive
COC(=O)c1ccccc1C(=O)O | inactive
CC(=O)SC[C@@H](C)C(=O)N1CCC[C@H]1C(=O)N[C@@H](Cc1ccccc1)C(=O)O | inactive
CCCCCCCCCCCCCC | inactive
COc1cc(/C=C/C(=O)O[C@H]2CC[C@]34C[C@]35CC[C@]3(C)[C@@H]([C@H](C)CCC=C(C)C)CC[C@@]3(C)[C@@H]5CC[C@H]4C2(C)C)ccc1O | inactive
CC/C=C\CCOC(=O)C(C)C | inactive
O=C1CC2CC1C1CCCC21 (centres undefined) | inactive
CC1CNCC(C)O1 (centres undefined) | inactive
Cc1ccc(C2OC[C@@H]3OC(c4ccc(C)cc4)O[C@H]([C@H](O)CO)[C@@H]3O2)cc1 (some centres undefined) | inactive
CCCCC(O)/C=C(C)/C=C/C=C/C(=O)N1CCCC1=O (centres undefined) | inactive
CC/C=C\CCO | inactive
O=C(O)c1cc(=O)[nH]c(=O)[nH]1 | inactive
CC12CCC(C1)C(C)(C)C2O (centres undefined) | inactive
O=C(C(=O)c1ccccc1)c1ccccc1 | inactive
CCOC(=O)c1cc(=O)c2c(OCC(COc3cccc4oc(C(=O)OCC)cc(=O)c34)OC(=O)[C@@H](N)CCCCN)cccc2o1 | inactive
COc1ccc(C)cc1 | inactive
O=S(=O)(O)CCN1CCN(CCO)CC1 | inactive
